A word on the Inhibition: it is the change of the read-out against control, counted positive when it falls.

In ChEMBL document CHEMBL1157539, “Thousands of chemical starting points for antimalarial lead identification” (Nature, 2010) one finds Inhibition data, which are given here for ten molecules.

What all share (type): functional
Assay [1] deals with Plasmodium falciparum. Briefly: GSK_TCMDC: Inhibition of Plasmodium falciparum 3D7 in whole red blood cells, using parasite LDH activity as an index of growth. Test compounds present at 2uM.
In assay [2] the test system is Plasmodium falciparum. Briefly: GSK_TCMDC: Inhibition of Plasmodium falciparum Dd2 in whole red blood cells, using parasite LDH activity as an index of growth. Test compounds present at 2uM.
The subject of another assay is HepG2. In words: GSK_TCMDC: Percent inhibition of human HepG2 cell line. Test compounds present at 10uM.

Several values for one entry are separate records, joined by “and”; a condition that tells them apart may be missing. Identical values can stand only once.

For the molecule `Br.Cc1ccccc1C1=CCN(CCCN2c3ccccc3Sc3ccc(Cl)cc32)CC1`, the Inhibition in the assay on Plasmodium falciparum [1] was found to be 90%; in the assay with Plasmodium falciparum [2], 30%; in the assay on HepG2, 14%.

Take `CN(c1cc(NC(=O)c2cccs2)ccn1)C1CCN(Cc2ccccc2)CC1.O=C(O)C(F)(F)F`: the Inhibition with Plasmodium falciparum [1] was 92%; with Plasmodium falciparum [2], 87%; in the assay with HepG2, 0%.

Consider `O=C(/C=C/c1c(Cl)cccc1Cl)NC1CCC(CN2CCC(c3c[nH]c4ccccc34)CC2)CC1` (stereo not given), for which the Inhibition is 93% and 100% in the assay on Plasmodium falciparum [1]; 21% and 42% in the assay on Plasmodium falciparum [2]; 54% and 39% in the assay on HepG2.

As for `Cc1ccc(CC(C)NCC(O)c2cccc(C#N)c2)cc1` (stereo not given), the Inhibition was found to be 94% in the assay with Plasmodium falciparum [1], 86% in the assay with Plasmodium falciparum [2] and 2% with HepG2.

On to `O=C(/C=C/c1ccc(Cl)c(Cl)c1)NCCCCCN1C2CCC1CC(c1c[nH]c3ccccc13)C2` (stereo not given), for which the results for the Inhibition with Plasmodium falciparum [1], in the assay with Plasmodium falciparum [2] and in the assay on HepG2 were 98%, 4% and 54%, respectively.

For the molecule `CCCCCCCN1C2CCC1CC(CCOc1ccnc3ccc(OC)cc13)C2` (stereo not given), the Inhibition came out at 98% in the assay on Plasmodium falciparum [1], 88% in the assay on Plasmodium falciparum [2] and 23% with HepG2.

As for `NC(=O)c1ccc2[nH]cc(C3CCN(CC4CCC(NC(=O)/C=C/c5ccc(Cl)c(Cl)c5)CC4)CC3)c2c1` (stereo not given), the Inhibition in the assay on Plasmodium falciparum [1] was 100%; in the assay on Plasmodium falciparum [2], 26% and 32%; with HepG2 it was 0% and 11%.

Turning to `CC(=O)C1(c2ccccc2)CCN(CCC(NC(=O)c2cc(C(F)(F)F)cc(C(F)(F)F)c2)c2ccc(Cl)c(Cl)c2)CC1.Cl` (stereo not given), the results for the Inhibition with Plasmodium falciparum [1], with Plasmodium falciparum [2] and in the assay with HepG2 were 91%, 82% and 9%, respectively.

In the case of `C/C=C1/CN2CC[C@H]1C[C@H]2[C@H](O)c1ccnc2ccc(OC)cc12`, the Inhibition is listed as 99% with Plasmodium falciparum [1], 45% in the assay on Plasmodium falciparum [2] and 0% in the assay with HepG2.

On to `O=C(NC1CCN(CC2(c3ccc(Cl)cc3)CCC2)CC1)c1cscn1`, for which the values for the Inhibition in the assay with Plasmodium falciparum [1], in the assay on Plasmodium falciparum [2] and in the assay on HepG2 were 98%, 95% and 0%, respectively.
